This passage reports activity change results from PubChem BioAssay AID743279 (National Center for Advancing Translational Sciences (NCATS), 2014).

The structures appear in SMILES notation. Among all 360,000 compounds or so, about 17,000 (4.7%) were called active. Not shown: some 5% with an inconclusive outcome. Only a selection was taken, and actives are over-represented in it overall. Unmarked numbers belong to inactive results. Cut-off read from the data, not from the text of the source: active = activity change below about -50%; inconclusive = mostly about -30% to -49%; inactive = weaker than that.
% is set by controls: 0 for no effect and ±100 for the full control effect.

A short description of the assay: qHTS for Inhibitors of Inflammasome Signaling: IL-1-beta AlphaLISA Primary Screen. The note with it: THP-1 LPS/ATP IL-1B secretion, 16 h; at 57.5 µM, active compounds read low. Put shortly: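 Secreted IL-1B measured by AlphaLISA bead assay after 16 h compound exposure of THP-1 cells; compounds (final up to 57.5 uM) added 1 h before LPS (250 ng/mL) and ATP (1.25 mM) stimulation; lower signal means less secretion.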
Background: In qHTS, concentration-response curves come from the screen itself.
On to `CC(=O)c1nc2ccccc2n1Cc1ccccc1`, for which the activity change was 24.8%. Regarding `CCOc1ccc(C(C)=O)cc1COC(=O)CNC(=O)c1cccs1`, the activity change was -9.33%. The same measure for `COc1cccc(CNS(=O)(=O)c2ccc3c(c2)CC(C)N3C(C)=O)c1` (stereo unspecified): 4.38%.

With `COc1ccc(Cn2c(-c3ccc(Cl)cc3)c[n+]3ccccc23)cc1`, the activity change is -79.9% (active). Then `COC(=O)[C@]12CCCCC=C1N(Cc1cccc3ccccc13)C(=O)[C@H](CC(=O)N1CCOCC1)C2`, with -7.21%.

Consider `COc1cccc(-c2noc(C3CCCN(C(=O)c4ccc(F)cc4)C3)n2)c1` (stereo unspecified), for which the activity change is -17.2%.

In the case of `CCN(CC)c1ccc(C(=O)Nn2c(C)nc3ccccc3c2=O)cc1`, the activity change was 18.5%.

`c1cnc(N2CCN(c3ccc4ccccc4n3)CC2)nc1`: the activity change is -50.1% (active). Turning to `CCOc1ccc(C(=O)CCC(=O)Nc2ccncc2)cc1`, the activity change is 2.33%.

Consider `Cc1nc2sc3c(c2c(=O)n1NC(=O)CCl)CCCC3`, for which the activity change was -80.7% (active).

Consider `Cc1ccnc(-n2sc3ccccc3c2=O)n1`, for which the activity change was -95.9% (active).

Consider `C#CCN(C[C@H]1[C@H](OC(=O)NC2CCCC2)[C@H](OC(=O)NC2CCCC2)C[C@H]2C(=O)N(c3ccccc3)C(=O)[C@@H]12)S(=O)(=O)c1ccc(C)cc1`, for which the activity change is -9.89%. Then `COc1ccc2c(c1)CCCO[C@]21O[C@H](CCO)C[C@H](O)[C@H]1O`, with 24.3%; and `O=[N+]([O-])c1ccccc1Nc1ccc(O)cc1`, with -11.5%. Then `CCOC(=O)C1=C(c2ccccc2)NC(=O)NC1c1cc(OC)c(OC)cc1OC` (stereo unspecified), with -5.44%; and `Cc1nc(C(F)(F)F)ccc1C(=O)N1CCC1(C)C(=O)NS(=O)(=O)c1ccc(F)cc1F` (stereo unspecified), with 20.5%; and `COc1ccc(C2Nc3ccccc3C(=O)N2Cc2ccccc2)cc1Cn1nnc2ccccc21` (stereo unspecified), with -62.4% (active). Then `Cn1c(=O)c([N+](=O)[O-])c(Oc2ccccc2)c2ccccc21`, with -86.4% (active); and `Cc1cc(C)c(S(=O)(=O)NN=C2c3ccccc3[C@H]3Cc4csc[n+]4[C@@H]23)c(C)c1`, with -3.78%. As for `CC(OC(=O)CCC(=O)c1ccccc1)C(=O)Nc1ccc(F)cc1` (stereo unspecified), the activity change was 9.85%. The same measure for `Cc1ccc(Nc2nc(-c3ccc(O)cc3O)cs2)nc1`: -66.7% (active); for `Cc1c(CN2CC[C@@H](N3CCN(c4ccccn4)CC3)[C@H](O)C2)[nH]c2ccc(F)cc12`: -50.8% (active); for `CCc1nc2ccc(C(=O)N3CCN(S(=O)(=O)CC)CC3)cn2c1N(C=O)CCC(C)C`: 36.3%. The same measure for `COc1ccc(C(=O)/C=C/c2ccc(OC3CSC3)cc2)cc1`: -99.6% (active); for `CCc1nc2ccc(C(=O)NC3CCN(Cc4ccccc4)CC3)cn2c1N(C)CCN1CCOCC1`: -15.7%. Then `CCN(CC)S(=O)(=O)c1cc(C(=O)Nc2cc(S(=O)(=O)N3CCOCC3)ccc2N2CCCC2)ccc1F`, with -10.4%; and `C/C(=N/Nc1nc(-c2ccccc2)c(CC(=O)O)s1)c1ccccc1`, with -6.09%; and `COCCCNC(=O)c1ccc(-c2c(C)noc2C)c2ccoc12`, with 46.4%. Consider `Cc1cccc(C(=O)Nc2ccc(CC(=O)O)cc2)c1`, for which the activity change is 0%. Turning to `Cc1ccc(CN2CC(N3CCC(Cc4ccccc4)CC3)CS2(=O)=O)cc1` (stereo unspecified), the activity change was -19.7%.

Turning to `CCOc1ccccc1NC(=S)C(=C([O-])c1ccc2c(c1)OCCO2)[n+]1ccc(CC)cc1`, the activity change is 3.49%. The same measure for `Cc1cccc(C(=O)OCC(=O)Nc2sccc2C(N)=O)c1C`: -7.19%; for `COc1ccc(C(O)c2nc(-c3ccc(OC)nc3)cs2)cc1` (stereo unspecified): 36.7%; for `CCn1cc(C(=O)NCC2CCCO2)c(=O)c2cc(S(=O)(=O)N3CCCCC3)ccc21` (stereo unspecified): -22.1%. As to `COCCCN1C(=O)C(CC(=O)NCc2cccs2)CC(C(=O)N2CCOCC2)=C1C` (stereo unspecified), the activity change was -1.75%. Then `CS(=O)(=O)N(CC(=O)N1CCN(Cc2ccccc2)CC1)c1ccc2c(c1)OCCO2`, with -2.68%. The same measure for `Cc1ccc(-n2cc(CN(C)Cc3nccn3C)c(-c3cccc(C)c3)n2)cc1`: -85.3% (active); for `COc1ncnc2c1ncn2CCCNCCN1CCOCC1`: 44.5%. The same measure for `CCCCCCCCCCOC(=O)Cn1c(COc2ccc(C)cc2)[n+](C)c2ccccc21`: -90.4% (active); for `CC1(C)CC(=O)C=C(Nc2ccccc2)C1`: -3.98%; for `Cc1noc(C)c1S(=O)(=O)N(C)C[C@H]1Oc2c(NC(=O)Nc3ccc4c(c3)OCO4)cccc2C(=O)N([C@H](C)CO)C[C@@H]1C`: 5.23%.

Regarding `COc1ccccc1CNC(=O)CCCN1C(=O)NC2(CCCC2)C1=O`, the activity change was 10.6%. Regarding `CCOC(=O)N1CCC(NC(=O)Cn2cc3c(n2)CCCCC3)CC1`, the activity change was 2.25%.

Take `O=C(CSc1n[nH]c(=O)n1-c1ccccc1)Nc1ccccc1C(F)(F)F`: the activity change was 14.4%. The same measure for `CCc1ccc(C(CNc2nc(C(F)(F)F)nc3ccccc23)N(C)C)cc1` (stereo unspecified): -104% (active). Take `CCOC(=O)C1=NN(c2ccc(Cl)cc2)/C(=C/C2=NCCc3cc(OC)c(OC)cc32)S1`: the activity change is -28.4%. Regarding `Cc1ccc(SCC(=O)N2CCN(c3ccc(F)cc3)CC2)cc1`, the activity change is -12.4%. Then `Cc1cc2oc(=O)cc(CN(C)Cc3ccccc3)c2cc1Cl`, with -8.49%. Then `CC1(C)CN(CCc2ccccc2)C(=O)[C@H]1CC(=O)Nc1ccc(Br)cc1`, with 0%; and `CCc1ccc(OCC(=O)NCC(c2ccc(Cl)cc2)N2CCCCC2)cc1` (stereo unspecified), with -99.8% (active).

Regarding `Oc1ccc(-c2nnc(Nc3ccccc3)c3ccccc23)cc1`, the activity change was 13.6%. The same measure for `O=C1N=C(N2CCc3ccccc3C2)S/C1=C\c1ccc(O)cc1`: -63.2% (active); for `O=C(Nc1ccc(Cl)cc1)Nc1ccc(C(=O)N2CCOCC2)cc1`: -29.9%. With `COc1ccc(NC(=O)CCCOc2ccc(C(C)=O)cc2)cc1S(=O)(=O)N1CCCCC1`, the activity change is 5.4%. The same measure for `CC(C)C[C@@H](COCc1ccc(Cl)cc1)N1CCN(C(=O)c2ccc(Cl)cc2Cl)CCC1=O`: -52.8% (active). Then `O=C(NCc1ccccn1)Nc1ccc(Cl)cc1`, with -6.13%; and `O[C@H]1CN(Cc2cccs2)[C@@H](c2ccc(Cl)cc2)C[C@@H]1n1cc(C2CC2)nn1`, with 30.3%. Turning to `CSc1ncccc1C(=O)N1CCCC(Nc2ccc(F)c(F)c2)C1` (stereo unspecified), the activity change is 43.2%. Then `COc1ccc(S(=O)(=O)N2CCCCC2)cc1C(=O)NC1CCS(=O)(=O)C1` (stereo unspecified), with -14.7%; and `Cc1ccccc1C1=N/C(=C/c2cccnc2)C(=O)O1`, with 38.6%. The same measure for `O=C(/C=C/c1ccco1)NC(=S)Nc1ccccc1Br`: -18.4%. `CN1OC[C@@H]2CN[C@H](c3ccc(-c4ccccc4)cc3)C[C@@H]21`: the activity change is -4.9%. Then `O=C(O)c1ccccc1Cc1ccc(F)c2ccccc12`, with 47.2%; and `O=C(COc1ccc(Br)cc1F)NCC1(N2CCCCC2)CCCCC1`, with -9.53%; and `Cc1noc(C)c1C(=O)N1CCC1(C)C(=O)NS(=O)(=O)c1ccc(C#N)cc1` (stereo unspecified), with -5.56%.

With `COc1ccc(CC(=O)NC(C)c2ccc(Cl)c(Cl)c2)cc1S(=O)(=O)N1CCOCC1` (stereo unspecified), the activity change is -9.07%.

With `CC1CCN(C(=O)c2ccccc2NC(=O)Cc2ccccc2)CC1`, the activity change was 29.6%.

On to `COc1nc(N=C(N)N)nc2c(C)cccc12`, for which the activity change was -63.3% (active).

Take `CCOc1cc(/C=C(/C#N)c2ccc(Cl)cc2)cc(Cl)c1OCC(=O)O`: the activity change is 31.7%. The same measure for `CCCCCNC(=O)C1c2ccccc2Oc2ccccc21`: -3.75%. The same measure for `COc1cccc(-c2ccc3c(c2)N(Cc2ccccc2OC)C(=O)C(C)S3)c1` (stereo unspecified): 43.9%. Consider `CC(C)C1C(=O)N(Cc2cn(CCC3OCCO3)nn2)CCS(=O)(=O)N1Cc1ccc(-c2ccccc2C(F)(F)F)cc1` (stereo unspecified), for which the activity change is -17.2%.

`CCCNC(=O)c1cc(C2CCCN(C(=O)c3ccc4c(c3)CCO4)C2)on1` (stereo unspecified): the activity change is 25.3%.

For `CCOC(=O)C1=CC[C@@H](c2ccccc2)N(S(=O)(=O)c2ccc(C)cc2)[C@H]1c1ccc(CC)cc1`, the activity change is 52.6%.

`CC1=NNC(=O)C1CCC(=O)N/N=C(\C)c1ccc(Cl)cc1` (stereo unspecified): the activity change is 6.73%. As to `COc1ccc(C(=O)NCc2ccc(Cl)cc2)cc1S(=O)(=O)N1CCCC1`, the activity change is -19.3%. The same measure for `COc1ccc(OC)c(S(=O)(=O)n2c([N+](=O)[O-])cnc2C)c1`: 0.96%.

On to `Cc1cc(C(=O)COc2ccc(Br)cc2F)c(C)n1C1CC1`, for which the activity change was -54.4% (active). As to `CCOc1ccc(C(C)=O)cc1COC(=O)CN1C(=O)NC2(CCCC2)C1=O`, the activity change is -1.02%.

As to `COc1cccc(C2c3[nH]c4ccccc4c3CCN2Cc2cccc(C)n2)c1` (stereo unspecified), the activity change is -5.35%. Then `O=[N+]([O-])c1ccc(N2CCN(c3ccc(F)cc3)CC2)cn1`, with -1.6%. The same measure for `O=C(Nc1ccc(N2CCN(C(=O)c3ccccc3)CC2)c(Cl)c1)c1cccnc1`: -81.2% (active).

For `CCc1nc2c(OCC(=O)C(C)(C)C)cccn2c1N(C)C(=O)c1ccccc1F`, the activity change is 32.1%. Then `Oc1ccc2ccccc2c1N=Nc1nccs1`, with -98.3% (active). For `CC1=C[C@H]2Cc3cc(C)cc(C)c3S(=O)(=O)[C@@H]2C=C1`, the activity change is -1.95%.

Turning to `O=C(CSc1ccc(Cl)cc1)NC1CC1`, the activity change was 3.85%. Then `Cc1ccc(-c2nc(C)sc2CC(=O)OCC(=O)Nc2c(F)cccc2F)cc1`, with 8.31%; and `Cc1ccccc1CSc1nnc(-c2ccccn2)n1N`, with -29.8%; and `COc1ccc(C2CC(=O)n3c(nc4ccccc43)S2)cc1OC` (stereo unspecified), with -17%. Then `CC(C)(C)CC(=O)Nc1nnc(SCC(=O)NCc2cccs2)s1`, with -5.2%; and `C=CCC[C@H](Cc1ccc(F)cc1)C(=O)OC[C@@H](NC(=O)[C@@H](CC=C)CC(=O)N[C@H](CO)Cc1ccccc1)C(C)(C)C`, with -29.4%.
